Laboratory results reported in ChEMBL document CHEMBL1961873, “Compounds: GSK PKIS; Assays: Nanosyn kinase panel” (2012).

What was measured:
[1] = biological target: Sphingosine kinase 1 (Homo sapiens) (UniProt Q9NYA1); conditions: at 1 µM;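 also: mean SPHK1 inhibition value reported from the GSK PKIS kinase panel screen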
[2] = biological target: T1, Sphingosine kinase 2 (Homo sapiens) (UniProt Q9NRA0); conditions: at 0.1 µM
T1 sequence (whole entry): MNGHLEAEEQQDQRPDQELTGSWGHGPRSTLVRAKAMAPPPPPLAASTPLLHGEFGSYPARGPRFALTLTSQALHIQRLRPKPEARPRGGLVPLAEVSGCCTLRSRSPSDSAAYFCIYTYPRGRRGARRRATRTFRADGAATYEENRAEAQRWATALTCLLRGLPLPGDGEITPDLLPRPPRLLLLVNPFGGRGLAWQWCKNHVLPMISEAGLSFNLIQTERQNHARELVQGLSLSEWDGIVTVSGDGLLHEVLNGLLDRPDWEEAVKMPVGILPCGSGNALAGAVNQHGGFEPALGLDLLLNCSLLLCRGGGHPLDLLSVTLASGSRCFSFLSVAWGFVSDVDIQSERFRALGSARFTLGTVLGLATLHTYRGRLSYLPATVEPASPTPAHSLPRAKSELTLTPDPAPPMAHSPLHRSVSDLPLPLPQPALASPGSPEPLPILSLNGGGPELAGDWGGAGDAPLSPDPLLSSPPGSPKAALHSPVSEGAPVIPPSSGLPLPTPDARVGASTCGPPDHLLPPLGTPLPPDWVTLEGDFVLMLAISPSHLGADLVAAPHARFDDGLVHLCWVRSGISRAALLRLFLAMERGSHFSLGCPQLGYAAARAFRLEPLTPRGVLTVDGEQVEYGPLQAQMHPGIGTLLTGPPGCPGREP

[3] = biological target: T1, Sphingosine kinase 2 (Homo sapiens); conditions: at 1 µM
[4] = biological target: Casein kinase II subunit alpha (Homo sapiens) (UniProt P68400); conditions: at 0.1 µM
[5] = biological target: Casein kinase II subunit alpha (Homo sapiens) (UniProt P68400); conditions: at 1 µM
[6] = biological target: T2, Inhibitor of nuclear factor kappa-B kinase subunit alpha (Homo sapiens) (UniProt O15111); conditions: at 0.1 µM
T2 sequence (whole entry): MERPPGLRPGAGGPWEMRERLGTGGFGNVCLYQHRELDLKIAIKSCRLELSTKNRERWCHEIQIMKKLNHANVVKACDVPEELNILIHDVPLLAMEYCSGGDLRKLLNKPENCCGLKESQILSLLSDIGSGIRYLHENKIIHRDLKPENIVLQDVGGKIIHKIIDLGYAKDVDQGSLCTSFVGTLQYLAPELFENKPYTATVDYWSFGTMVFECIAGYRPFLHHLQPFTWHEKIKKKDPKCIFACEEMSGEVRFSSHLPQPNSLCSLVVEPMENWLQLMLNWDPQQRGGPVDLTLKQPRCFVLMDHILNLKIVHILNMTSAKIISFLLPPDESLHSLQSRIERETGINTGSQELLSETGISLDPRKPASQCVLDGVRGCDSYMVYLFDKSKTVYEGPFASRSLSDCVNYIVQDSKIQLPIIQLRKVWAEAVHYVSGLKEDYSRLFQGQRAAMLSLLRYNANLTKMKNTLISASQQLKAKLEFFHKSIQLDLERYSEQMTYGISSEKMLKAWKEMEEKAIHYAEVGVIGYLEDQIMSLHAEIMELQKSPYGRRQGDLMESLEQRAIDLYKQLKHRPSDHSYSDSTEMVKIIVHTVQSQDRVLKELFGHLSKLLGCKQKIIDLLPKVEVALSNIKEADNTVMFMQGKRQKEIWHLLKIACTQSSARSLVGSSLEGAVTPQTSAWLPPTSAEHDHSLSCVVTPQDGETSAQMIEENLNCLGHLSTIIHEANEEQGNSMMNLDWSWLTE

[7] = biological target: T2, Inhibitor of nuclear factor kappa-B kinase subunit alpha (Homo sapiens); conditions: at 1 µM
[8] = biological target: T3, Inhibitor of nuclear factor kappa-B kinase subunit beta (Homo sapiens) (UniProt O14920); conditions: at 0.1 µM
T3 sequence (whole entry): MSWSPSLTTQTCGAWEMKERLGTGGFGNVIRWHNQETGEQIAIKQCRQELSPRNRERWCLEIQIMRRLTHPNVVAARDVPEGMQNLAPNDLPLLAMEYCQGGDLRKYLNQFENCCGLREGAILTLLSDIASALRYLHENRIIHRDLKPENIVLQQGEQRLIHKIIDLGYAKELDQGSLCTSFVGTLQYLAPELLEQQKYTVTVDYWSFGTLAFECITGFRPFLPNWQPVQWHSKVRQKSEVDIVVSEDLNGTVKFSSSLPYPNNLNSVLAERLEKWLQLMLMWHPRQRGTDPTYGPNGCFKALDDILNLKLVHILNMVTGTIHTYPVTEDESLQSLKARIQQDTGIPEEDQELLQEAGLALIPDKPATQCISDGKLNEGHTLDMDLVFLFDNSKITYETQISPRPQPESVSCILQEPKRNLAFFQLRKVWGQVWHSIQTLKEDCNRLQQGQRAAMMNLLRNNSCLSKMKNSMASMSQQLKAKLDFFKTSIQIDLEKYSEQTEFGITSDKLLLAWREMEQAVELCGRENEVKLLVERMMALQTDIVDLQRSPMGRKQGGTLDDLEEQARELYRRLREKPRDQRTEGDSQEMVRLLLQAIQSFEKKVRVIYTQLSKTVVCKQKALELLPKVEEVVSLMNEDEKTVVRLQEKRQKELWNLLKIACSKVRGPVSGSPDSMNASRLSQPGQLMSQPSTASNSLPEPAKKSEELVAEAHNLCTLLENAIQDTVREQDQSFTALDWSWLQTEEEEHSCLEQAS

[9] = biological target: T3, Inhibitor of nuclear factor kappa-B kinase subunit beta (Homo sapiens); conditions: at 1 µM
[10] = biological target: T4, Inhibitor of nuclear factor kappa-B kinase subunit epsilon (Homo sapiens) (UniProt Q14164); conditions: at 0.1 µM
T4 sequence (whole entry): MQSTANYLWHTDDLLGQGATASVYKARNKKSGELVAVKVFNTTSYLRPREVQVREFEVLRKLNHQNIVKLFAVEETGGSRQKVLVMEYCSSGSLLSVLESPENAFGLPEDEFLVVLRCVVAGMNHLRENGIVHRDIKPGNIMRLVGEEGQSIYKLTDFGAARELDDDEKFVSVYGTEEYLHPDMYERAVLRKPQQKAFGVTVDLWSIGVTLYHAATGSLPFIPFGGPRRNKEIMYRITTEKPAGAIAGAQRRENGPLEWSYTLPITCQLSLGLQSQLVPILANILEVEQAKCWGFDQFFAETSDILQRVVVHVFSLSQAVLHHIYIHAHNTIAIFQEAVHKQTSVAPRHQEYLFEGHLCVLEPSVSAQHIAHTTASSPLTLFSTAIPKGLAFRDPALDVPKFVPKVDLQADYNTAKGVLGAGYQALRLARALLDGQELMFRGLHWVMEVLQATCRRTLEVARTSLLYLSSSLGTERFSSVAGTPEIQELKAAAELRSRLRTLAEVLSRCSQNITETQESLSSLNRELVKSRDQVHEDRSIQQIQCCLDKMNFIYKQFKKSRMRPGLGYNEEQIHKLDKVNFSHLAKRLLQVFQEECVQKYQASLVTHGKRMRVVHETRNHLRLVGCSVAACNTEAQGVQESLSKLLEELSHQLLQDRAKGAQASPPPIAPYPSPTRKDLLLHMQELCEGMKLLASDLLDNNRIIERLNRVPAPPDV

[11] = biological target: T4, Inhibitor of nuclear factor kappa-B kinase subunit epsilon (Homo sapiens); conditions: at 1 µM
[12] = biological target: T5, Serine/threonine-protein kinase Nek1 (Homo sapiens) (UniProt Q96PY6); conditions: at 0.1 µM
T5 sequence (whole entry): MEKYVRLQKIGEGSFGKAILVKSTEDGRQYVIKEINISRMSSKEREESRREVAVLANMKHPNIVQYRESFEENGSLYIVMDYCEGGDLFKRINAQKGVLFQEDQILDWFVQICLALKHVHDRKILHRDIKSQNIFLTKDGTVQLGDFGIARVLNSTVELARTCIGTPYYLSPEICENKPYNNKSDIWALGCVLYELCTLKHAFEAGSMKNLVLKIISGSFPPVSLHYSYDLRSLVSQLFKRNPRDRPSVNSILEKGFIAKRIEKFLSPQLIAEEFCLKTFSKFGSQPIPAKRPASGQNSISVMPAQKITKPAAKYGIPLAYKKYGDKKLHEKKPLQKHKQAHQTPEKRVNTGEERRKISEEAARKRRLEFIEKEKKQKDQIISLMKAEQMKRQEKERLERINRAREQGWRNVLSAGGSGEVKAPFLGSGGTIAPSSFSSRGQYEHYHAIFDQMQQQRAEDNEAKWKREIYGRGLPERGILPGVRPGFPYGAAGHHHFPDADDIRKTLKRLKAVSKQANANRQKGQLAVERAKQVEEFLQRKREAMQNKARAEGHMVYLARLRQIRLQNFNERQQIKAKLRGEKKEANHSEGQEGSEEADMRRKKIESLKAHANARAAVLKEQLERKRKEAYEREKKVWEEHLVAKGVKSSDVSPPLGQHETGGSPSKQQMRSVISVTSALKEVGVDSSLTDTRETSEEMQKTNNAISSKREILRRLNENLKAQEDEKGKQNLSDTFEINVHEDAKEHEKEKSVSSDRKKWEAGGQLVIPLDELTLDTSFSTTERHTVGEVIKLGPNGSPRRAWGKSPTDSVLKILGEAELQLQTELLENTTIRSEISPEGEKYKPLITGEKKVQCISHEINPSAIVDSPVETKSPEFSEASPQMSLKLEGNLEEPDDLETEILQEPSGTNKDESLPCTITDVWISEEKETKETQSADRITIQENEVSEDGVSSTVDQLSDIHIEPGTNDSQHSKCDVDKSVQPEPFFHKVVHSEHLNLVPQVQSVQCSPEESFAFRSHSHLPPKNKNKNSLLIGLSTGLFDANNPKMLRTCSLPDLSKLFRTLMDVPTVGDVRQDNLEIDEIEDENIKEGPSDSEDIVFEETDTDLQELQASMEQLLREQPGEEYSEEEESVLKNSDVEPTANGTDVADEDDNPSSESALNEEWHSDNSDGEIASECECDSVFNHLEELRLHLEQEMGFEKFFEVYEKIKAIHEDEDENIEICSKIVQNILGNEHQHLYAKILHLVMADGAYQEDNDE

[13] = biological target: T5, Serine/threonine-protein kinase Nek1 (Homo sapiens); conditions: at 1 µM
[14] = biological target: T6, Serine/threonine-protein kinase Nek2 (Homo sapiens) (UniProt P51955); conditions: at 0.1 µM
T6 sequence (whole entry): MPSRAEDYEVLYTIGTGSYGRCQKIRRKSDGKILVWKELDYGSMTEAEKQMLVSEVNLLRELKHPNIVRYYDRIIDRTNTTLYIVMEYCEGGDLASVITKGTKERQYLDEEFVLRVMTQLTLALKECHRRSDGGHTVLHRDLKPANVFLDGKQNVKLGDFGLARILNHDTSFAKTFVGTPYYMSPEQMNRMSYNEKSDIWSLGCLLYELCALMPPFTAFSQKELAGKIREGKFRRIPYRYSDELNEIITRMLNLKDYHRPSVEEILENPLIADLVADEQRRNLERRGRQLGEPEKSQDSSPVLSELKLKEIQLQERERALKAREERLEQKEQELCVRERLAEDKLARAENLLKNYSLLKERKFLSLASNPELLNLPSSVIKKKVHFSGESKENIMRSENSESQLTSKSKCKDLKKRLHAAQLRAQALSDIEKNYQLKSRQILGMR

[15] = biological target: T6, Serine/threonine-protein kinase Nek2 (Homo sapiens); conditions: at 1 µM
[16] = biological target: Serine/threonine-protein kinase Nek6 (Homo sapiens) (UniProt Q9HC98); conditions: at 0.1 µM
[17] = biological target: Serine/threonine-protein kinase Nek6 (Homo sapiens) (UniProt Q9HC98); conditions: at 1 µM
[18] = biological target: Serine/threonine-protein kinase Nek7 (Homo sapiens) (UniProt Q8TDX7); conditions: at 0.1 µM
[19] = biological target: Serine/threonine-protein kinase Nek7 (Homo sapiens) (UniProt Q8TDX7); conditions: at 1 µM
[20] = biological target: T7, Serine/threonine-protein kinase Nek9 (Homo sapiens) (UniProt Q8TD19); conditions: at 0.1 µM;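 also: reported value is the mean percent inhibition of NEK9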
T7 sequence (whole entry): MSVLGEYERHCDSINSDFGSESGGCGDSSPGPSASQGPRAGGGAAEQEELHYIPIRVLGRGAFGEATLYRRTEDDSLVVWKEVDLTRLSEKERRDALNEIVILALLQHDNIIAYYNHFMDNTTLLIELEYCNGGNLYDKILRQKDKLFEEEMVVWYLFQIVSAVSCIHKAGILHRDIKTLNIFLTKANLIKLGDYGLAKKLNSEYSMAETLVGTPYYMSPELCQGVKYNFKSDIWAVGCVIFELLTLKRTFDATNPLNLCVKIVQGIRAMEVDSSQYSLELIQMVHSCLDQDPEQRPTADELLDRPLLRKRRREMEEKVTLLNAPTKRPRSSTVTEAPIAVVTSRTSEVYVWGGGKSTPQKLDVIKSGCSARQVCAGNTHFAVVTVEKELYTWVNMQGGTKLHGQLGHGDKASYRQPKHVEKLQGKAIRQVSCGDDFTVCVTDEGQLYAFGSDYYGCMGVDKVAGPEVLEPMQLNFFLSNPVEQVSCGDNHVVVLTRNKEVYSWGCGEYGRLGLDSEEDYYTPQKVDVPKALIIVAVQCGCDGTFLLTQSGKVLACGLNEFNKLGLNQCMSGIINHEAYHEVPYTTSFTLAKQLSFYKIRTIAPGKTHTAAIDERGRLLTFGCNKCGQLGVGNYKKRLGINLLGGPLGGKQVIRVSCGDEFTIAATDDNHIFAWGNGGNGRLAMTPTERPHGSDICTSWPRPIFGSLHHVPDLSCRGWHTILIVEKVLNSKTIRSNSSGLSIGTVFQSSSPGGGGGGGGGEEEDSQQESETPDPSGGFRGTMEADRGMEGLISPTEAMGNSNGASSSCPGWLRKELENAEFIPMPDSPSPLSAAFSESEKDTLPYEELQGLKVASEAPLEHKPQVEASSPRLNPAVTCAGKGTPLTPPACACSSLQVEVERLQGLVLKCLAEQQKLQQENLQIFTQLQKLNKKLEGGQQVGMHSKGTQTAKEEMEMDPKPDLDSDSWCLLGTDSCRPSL

Chain of Serine/threonine-protein kinase Nek6 (Homo sapiens) (Q9HC98 whole entry): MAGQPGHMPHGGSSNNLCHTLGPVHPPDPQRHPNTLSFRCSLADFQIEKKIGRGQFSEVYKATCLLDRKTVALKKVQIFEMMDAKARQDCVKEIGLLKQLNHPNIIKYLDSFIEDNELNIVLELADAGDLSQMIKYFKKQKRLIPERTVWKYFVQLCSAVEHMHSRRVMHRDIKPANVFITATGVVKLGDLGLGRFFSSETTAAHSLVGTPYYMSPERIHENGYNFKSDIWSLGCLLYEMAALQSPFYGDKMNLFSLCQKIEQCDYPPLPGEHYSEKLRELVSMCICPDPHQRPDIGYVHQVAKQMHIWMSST
Chain of Casein kinase II subunit alpha (Homo sapiens) (P68400 whole entry, looked up): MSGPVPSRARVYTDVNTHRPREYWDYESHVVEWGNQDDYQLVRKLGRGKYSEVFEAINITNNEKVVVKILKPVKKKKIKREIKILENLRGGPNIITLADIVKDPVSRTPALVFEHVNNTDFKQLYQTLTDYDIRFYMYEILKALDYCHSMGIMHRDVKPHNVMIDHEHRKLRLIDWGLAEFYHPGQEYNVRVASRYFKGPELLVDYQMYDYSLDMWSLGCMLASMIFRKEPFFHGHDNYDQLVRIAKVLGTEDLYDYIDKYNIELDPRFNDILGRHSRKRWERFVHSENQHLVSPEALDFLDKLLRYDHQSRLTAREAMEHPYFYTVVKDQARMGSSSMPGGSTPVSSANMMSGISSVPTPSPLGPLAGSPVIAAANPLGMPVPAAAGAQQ
Chain of Serine/threonine-protein kinase Nek7 (Homo sapiens) (Q8TDX7 whole entry, looked up): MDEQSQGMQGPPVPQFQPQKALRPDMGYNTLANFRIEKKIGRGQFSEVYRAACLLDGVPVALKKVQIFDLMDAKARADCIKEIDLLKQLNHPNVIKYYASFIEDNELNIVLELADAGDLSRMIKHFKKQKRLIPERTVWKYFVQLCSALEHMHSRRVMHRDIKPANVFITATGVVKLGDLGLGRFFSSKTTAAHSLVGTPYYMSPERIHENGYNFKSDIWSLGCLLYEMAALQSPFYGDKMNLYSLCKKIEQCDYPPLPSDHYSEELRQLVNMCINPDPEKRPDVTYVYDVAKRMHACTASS
Chain of Sphingosine kinase 1 (Homo sapiens) (Q9NYA1 whole entry): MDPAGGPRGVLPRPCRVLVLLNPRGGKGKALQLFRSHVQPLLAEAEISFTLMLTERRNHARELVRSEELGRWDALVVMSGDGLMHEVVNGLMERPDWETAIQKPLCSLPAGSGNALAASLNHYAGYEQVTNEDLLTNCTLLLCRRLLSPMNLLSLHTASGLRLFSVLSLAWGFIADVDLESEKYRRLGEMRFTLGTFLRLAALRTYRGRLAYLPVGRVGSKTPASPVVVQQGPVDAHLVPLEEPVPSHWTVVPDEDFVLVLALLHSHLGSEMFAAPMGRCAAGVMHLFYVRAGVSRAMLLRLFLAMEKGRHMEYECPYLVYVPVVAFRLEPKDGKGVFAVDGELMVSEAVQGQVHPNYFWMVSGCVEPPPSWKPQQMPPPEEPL

Compound	inhibition [1] [%]	inhibition [2] [%]	inhibition [3] [%]	inhibition [4] [%]	inhibition [5] [%]	inhibition [6] [%]	inhibition [7] [%]	inhibition [8] [%]	inhibition [9] [%]	inhibition [10] [%]	inhibition [11] [%]	inhibition [12] [%]	inhibition [13] [%]	inhibition [14] [%]	inhibition [15] [%]	inhibition [16] [%]	inhibition [17] [%]	inhibition [18] [%]	inhibition [19] [%]	inhibition [20] [%]
O=C(Nc1ccc(Oc2ccc3[nH]c(NC(=O)c4ccccc4)nc3c2)cc1)Nc1cc(C(F)(F)F)ccc1F	3.13	17.6	-0.1	2.74	4.99	-5.25	-0.85	4.57	2.88	3.68	3.04	1.92	2.89	4.15	3.11	3.73	1.7	4.29	4.36	9.72
NC(=O)c1cc(-c2ccncc2)cc(-c2ccccc2)c1N	1.79	-0.11	-1.58	2.36	2.75			9.18	27.5	6.3	14.9	3.64	3.27	6.42	6.13	2.63	-0.35	4.53	3.98	9.48
